Test results taken from PubChem BioAssay AID624354 (Sanford-Burnham Center for Chemical Genomics, 2012).
Out of some 360,000 compounds screened, about 3,800 (1.1%) were called active. For the sample, actives were picked, then their nearest neighbours and some compounds at random. Unmarked numbers belong to inactive results.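 Rule for the calls: active = compounds causing at least 50% loss of cell viability in the single-dose screen, relative to plate controls; inactive = the rest.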

Assay: TRAIL-exposed caspase-8 expressing cell killing – NB7+C8 cells, ATPlite luminescence, TRAIL sensitizer project, primary screen (AID 624354)
Conditions: at 10 µM, hits give high values

First: CCOc1cc(/C=C(/C#N)c2ccc(Cl)cc2)cc(Cl)c1OCC(=O)O
Second: CCOc1ccc(C(CCc2ccccc2)NC(=O)c2ccc(OC)c(OC)c2)cc1OCC (stereo unspecified)
The inhibition (viability loss, TRAIL sensitization) of the first is lower: 11.5% for the first, 30.5% for the second.

Going from `O=C(O)c1c(NC(=O)N2CCCC2)sc2c1CCCC2` to `O=C(CN1CCCC1)Nc1sc2c(c1C(=O)Nc1ccccc1)CCCC2`, the inhibition (viability loss, TRAIL sensitization) rises from 1.53% to 20.1%.

Compared with `C[C@H]1[C@H]2c3nc4ccccc4n3C[C@H]1ON2C1CCCCC1`, `O=C(NCCCN1CCN(c2ccccc2F)CC1)C1CCC(=O)N1C1CCCCC1` (stereo unspecified) is higher in inhibition (viability loss, TRAIL sensitization): -6.24% for the first, 0.0726% for the second.

Going from `Cc1ccccc1S(=O)(=O)NC(=O)C1(C)CCN1C(=O)C1(c2ccc(Cl)cc2)CC1` (stereo unspecified) to `CS(=O)(=O)N(Cc1ccc(Cl)cc1)c1ccc(C(=O)NCCSCc2ccco2)cc1`, the inhibition (viability loss, TRAIL sensitization) rises from -8.57% to -4.92%.

Going from `CC(=O)c1ccc(S(=O)(=O)NC2CC(=O)N(c3ccc4c(c3)OCCO4)C2)cc1` (stereo unspecified) to `Cc1ccc2cc(CCNC(=O)c3ccc4c(c3)OCO4)c(=O)[nH]c2c1`, the inhibition (viability loss, TRAIL sensitization) falls from 2.78% to 1.68%.

Going from `COc1ccc(Br)cc1CN(C)C(=O)C1CC(=O)N(C2CCCC2)C1` (stereo unspecified) to `Cc1c(C(=O)NCCN(C)C)oc2ccc(S(=O)(=O)N3CCCC3)cc12`, the inhibition (viability loss, TRAIL sensitization) rises from -13.6% to -7.61%.

First: CCN(CC)CCNC(=O)C1c2ccccc2C(=O)N(C)C1c1cn(C)c2ccccc12 (stereo unspecified)
Second: COc1ccc(CCNC(=O)CN(c2ccccc2)S(C)(=O)=O)cc1OC
The inhibition (viability loss, TRAIL sensitization) of the first is higher: 14.1% for the first, -3.49% for the second.

Compared with `O=C(NCCCN1CCCCC1)C1CC(=O)N(CCc2ccccc2)C1` (stereo unspecified), `O=C(NC1CCCCC1)c1ccc(CNc2c(N3CCOCC3)c(=O)c2=O)cc1` is lower in inhibition (viability loss, TRAIL sensitization): 1% for the first, -0.739% for the second.

First: COCOc1cccc(CN2CCC(C)(Oc3ccc(SC)cc3)C2)c1 (stereo unspecified)
Second: CCOc1ccc(/C=N\NC(=O)c2c(C)nc3cc(C)ccn23)cc1
The inhibition (viability loss, TRAIL sensitization) of the first is higher: 10.9% for the first, 7.46% for the second.

Compared with `C[C@@H]1CN([C@H](C)CO)C(=O)CCCn2cc(nn2)CO[C@H]1CN(C)S(=O)(=O)c1ccc(Oc2ccccc2)nc1`, `O=C(NC1CCCCC1)C(c1cc2ccccc2o1)n1c(=O)c(-c2ccco2)nc2ccccc21` (stereo unspecified) is lower in inhibition (viability loss, TRAIL sensitization): 2.33% for the first, 1.96% for the second.

Compared with `COc1ccc(CCNCC(O)Cn2ccc3ccccc32)cc1OC` (stereo unspecified), `C=CCN(C(=O)Nc1ccc2c(c1)nc(C)n2C)c1ccccc1` is higher in inhibition (viability loss, TRAIL sensitization): -3.08% for the first, 14.6% for the second.

First: CCOC(=O)C1CCCN(C(=O)c2sc3nc(C)nc(N4CCOCC4)c3c2C)C1 (stereo unspecified)
Second: Cc1ccc(S(=O)(=O)NCC2CCC(C(=O)N3CCOCC3)CC2)cc1 (stereo unspecified)
The inhibition (viability loss, TRAIL sensitization) of the first is higher: 15.8% for the first, -6.3% for the second.

First: CS(=O)(=O)c1ccc2c(c1)SC1=NC(=O)/C(=C/c3ccco3)C(=N)N12
Second: CCOC(=O)C1=C(O)/C(=C/c2cc(C)n(-c3ccccc3)c2C)N=C1C
The inhibition (viability loss, TRAIL sensitization) of the first is higher: 11.3% for the first, -20.2% for the second.

Compared with `COC(=O)C[C@@H]1C=C[C@@H](NC(=O)c2cccnc2)[C@@H](CO)O1`, `COC(=O)CCSc1nccn1Cc1ccccc1` is higher in inhibition (viability loss, TRAIL sensitization): -8.25% for the first, -2.49% for the second.

Going from `C/C(=N\NC(=O)c1cc(-c2ccc(O)cc2)nc2ccccc12)c1cccnc1` to `O=C(CN1C(=O)c2cccnc2Oc2ccc(Cl)cc21)Nc1ccc(F)cc1`, the inhibition (viability loss, TRAIL sensitization) rises from 3.5% to 4.45%.

First: C[C@H]1NS(=O)(=O)c2cc(Cl)ccc2O[C@@H]1c1ccccc1
Second: Cc1nc2cc(NCc3cccs3)ccc2n1C
The inhibition (viability loss, TRAIL sensitization) of the first is higher: 11.6% for the first, 2.96% for the second.

First: CCCn1nc(Oc2nc(NC(C)C)nc(N(C)C)n2)ccc1=O
Second: CCc1c(C)c2ccc(OC3CCCCC3=O)cc2oc1=O (stereo unspecified)
The inhibition (viability loss, TRAIL sensitization) of the first is lower: -7.89% for the first, -0.131% for the second.

Compared with `Cc1cc([N+](=O)[O-])c(=O)[nH]c1C`, `O=C1COc2c1ccc(O)c2O` is lower in inhibition (viability loss, TRAIL sensitization): 16.2% for the first, -11.8% for the second.

First: CC(/C=C/C1(O)C(C)CC(=O)CC1(C)C)OC1OC(CO)C(O)C(O)C1O (stereo unspecified)
Second: CNCC(O)c1ccc(O)c(O)c1 (stereo unspecified)
The inhibition (viability loss, TRAIL sensitization) of the first is higher: 14.6% for the first, -0.467% for the second.

In the case of `NC(=O)c1c(NC(=O)c2ccccc2)sc2c1CCCC2`, the inhibition (viability loss, TRAIL sensitization) is reported as 53.3% (active).
For `CN1C(=O)c2ccccc2C(C(=O)NCCCN2CCCC2)C1c1c[nH]c2ccccc12` (stereo unspecified), the inhibition (viability loss, TRAIL sensitization) was 61.6% (active).
With `Cc1cc(/C=C2/C(=N)N3C(=NC2=O)SN=C3S(C)(=O)=O)c(C)n1-c1ccccc1` the inhibition (viability loss, TRAIL sensitization) was 72.2% (active).
With `CCOc1ccc(-c2cc(C(=O)N/N=C/c3ccc(O)cc3)c3ccccc3n2)cc1` the inhibition (viability loss, TRAIL sensitization) was 72.3% (active).
In the case of `Cc1nc2cc(NC(=O)Nc3cccc(F)c3)ccc2n1C`, the inhibition (viability loss, TRAIL sensitization) is reported as 63.6% (active).
With `CN(CCO)c1ccc(/C=N/Nc2nncc3ccccc23)cc1` the inhibition (viability loss, TRAIL sensitization) was 95.3% (active).
With `CCC(C)c1ccc(O)c(/C=N/O)c1` (stereo unspecified) the inhibition (viability loss, TRAIL sensitization) was 51% (active).
In the case of `COc1ccc(C(CCN(Cc2ccc(OC)c(OC)c2)C(=O)CCl)c2ccccc2)cc1` (stereo unspecified), the inhibition (viability loss, TRAIL sensitization) is reported as 97.3% (active).
